The compounds below were run on T1, MST3. Details: concentration: 1 μM,replicates: in singlicate; n = 1.
T1 construct: gene STK24
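Note: KINOMEscan kinase panel screen.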

Point of comparison: NC(=O)c1cc(-c2ccccc2)cc2c(C3CCNCC3)c[nH]c12 [GSK301362], “%Inh” value 0%. Against it:
- Cl.Oc1cc(-c2nc(-c3ccccc3)[nH]c2-c2ccncc2)ccc1Cl [SB-386023] — the same, 0%
- Cc1cc(C(=O)Nc2ccc(Oc3ccc4nc(NC(=O)C5CC5)cn4n3)cc2)nn1-c1ccccc1 — the same, 0%
- O=C(NCCNc1ccnc(NCc2ccc(F)cc2)n1)c1cc2ccccc2s1 [GSK1379944] — higher, 1%
- CNC(=O)c1ccccc1Sc1ccc2c(/C=C/c3ccccn3)n[nH]c2c1 — higher, 11%
- C=CC(=O)Nc1cc2c(Nc3ccc(F)c(Cl)c3)ncnc2cc1OCCCN1CCOCC1 [GW781483] — higher, 33%
- CC(C)Nc1cc(-c2ccc3c(N)n[nH]c3c2)nc(N)n1 [GSK2221681] — the same, 0%
- Nc1nc(Nc2ccccc2)cc(-c2ccc3c(N)n[nH]c3c2)n1 [GSK2225749] — higher, 5%
- CN(C)CC(O)COc1ccc(Nc2nccc(-c3cnn4nc(N5CCOCC5)ccc34)n2)cc1 (centres unmarked) [GW767488] — the same, 0%
- Cc1cc2cn[nH]c2cc1-c1cccc2c(N)c(C(N)=O)nnc12 — higher, 11%
- O=C(NCCCN1CCOC1=O)c1cnc(NCc2cc(Cl)ccc2Cl)nc1NC1CCCC1 — higher, 14%
- CCn1c(-c2nonc2N)nc2c(C#CC(C)(C)O)nc(OCCN)cc21.Cl.Cl [GSK902056] — the same, 0%
- Cc1n[nH]c2ccc(-c3cc(OC[C@@H](N)Cc4ccccc4)cnc3-c3ccoc3)cc12.O=C(O)C(F)(F)F.O=C(O)C(F)(F)F [GSK507358] — higher, 17%
- CN(C)CCOc1ccc(-c2cc(-c3c[nH]nc3-c3ccccn3)ccn2)cc1 [GW835314] — higher, 6%
- Cl.Cl.NC[C@H](CC1CCCCC1)NC(=O)c1cc(Br)c(-c2ccnc3[nH]ccc23)s1 [GSK1581427] — the same, 0%
- CC(C)N1C(=O)Cc2cc(Nc3ncc(C(F)(F)F)c(NCc4cccc(S(C)(=O)=O)c4)n3)ccc21 — higher, 23%
- Cc1ccc2c(-c3ccncc3)c(-c3ccc(F)cc3)nn2c1.Cl [GW461484] — higher, 2%
- COc1ccc(C[C@@H](CN)NC(=O)c2cc(Br)c(-c3ccnc4[nH]ccc34)s2)cc1.Cl.Cl [GSK1389063] — the same, 0%
- Cl.Cl.Nc1nc(-c2ccc3c(N)n[nH]c3c2)cc(N2CCCC(NC(=O)c3ccccc3)C2)n1 (centres unmarked) [GSK2286775] — higher, 12%
- CCN(CC)CCOc1ccc(Nc2ncc3cc(-c4c(Cl)cccc4Cl)c(=O)n(C)c3n2)cc1 [SB-601273] — higher, 80%
- CCN(CC)CCCCNc1ncc2cc(-c3c(Cl)cccc3Cl)c(NC(=O)NC(C)(C)C)nc2n1 — higher, 74%
- Cc1ccc(-n2nc(C(C)(C)C)cc2NC(=O)Nc2ccc(OCCN3CCOCC3)c3ccccc23)cc1 [GW839464] — higher, 11%
- C[C@@H]1CCN(C(=O)CC#N)C[C@@H]1N(C)c1ncnc2[nH]ccc12 — higher, 100%
- C[C@H]1Oc2cc(cnc2N)-c2c(nn(C)c2C#N)CN(C)C(=O)c2ccc(F)cc21 — higher, 4%
- Cc1occc1-c1nc(N)c(OC[C@@H](N)Cc2c[nH]c3ccccc23)cc1-c1cc2c(C)n[nH]c2cn1 [GSK1660450] — higher, 91.2%
- Cl.Cl.NC[C@H](Cc1ccc(C(F)(F)F)cc1)NC(=O)c1cc(Br)c(-c2ccnc3[nH]ccc23)s1 [GSK1487252] — higher, 13%

What follows are compounds tested on MST4. Details: concentration: 1 μM,replicates: in singlicate; n = 1.

Point of comparison: Cc1n[nH]c2ccc(-c3cc(OC[C@@H](N)Cc4ccccc4)cnc3-c3ccoc3)cc12.O=C(O)C(F)(F)F.O=C(O)C(F)(F)F [GSK507358], “%Inh” value 65%. Against it:
- Cl.Oc1cc(-c2nc(-c3ccccc3)[nH]c2-c2ccncc2)ccc1Cl [SB-386023] — lower, 9%
- Cc1cc(C(=O)Nc2ccc(Oc3ccc4nc(NC(=O)C5CC5)cn4n3)cc2)nn1-c1ccccc1 — lower, 0%
- O=C(NCCNc1ccnc(NCc2ccc(F)cc2)n1)c1cc2ccccc2s1 [GSK1379944] — lower, 0%
- C[C@@H](Oc1cc(-c2cnn(C3CCNCC3)c2)cnc1N)c1c(Cl)ccc(F)c1Cl — lower, 0%
- CNC(=O)c1ccccc1Sc1ccc2c(/C=C/c3ccccn3)n[nH]c2c1 — lower, 0%
- C=CC(=O)Nc1cc2c(Nc3ccc(F)c(Cl)c3)ncnc2cc1OCCCN1CCOCC1 [GW781483] — lower, 0%
- CC(C)Nc1cc(-c2ccc3c(N)n[nH]c3c2)nc(N)n1 [GSK2221681] — lower, 0%
- Nc1nc(Nc2ccccc2)cc(-c2ccc3c(N)n[nH]c3c2)n1 [GSK2225749] — lower, 0%
- CN(C)CC(O)COc1ccc(Nc2nccc(-c3cnn4nc(N5CCOCC5)ccc34)n2)cc1 (centres unmarked) [GW767488] — lower, 46%
- Cc1cc2cn[nH]c2cc1-c1cccc2c(N)c(C(N)=O)nnc12 — higher, 69%
- O=C(NCCCN1CCOC1=O)c1cnc(NCc2cc(Cl)ccc2Cl)nc1NC1CCCC1 — lower, 0%
- CCn1c(-c2nonc2N)nc2c(C#CC(C)(C)O)nc(OCCN)cc21.Cl.Cl [GSK902056] — lower, 0%
- CN(C)CCOc1ccc(-c2cc(-c3c[nH]nc3-c3ccccn3)ccn2)cc1 [GW835314] — lower, 24%
- Cl.Cl.NC[C@H](CC1CCCCC1)NC(=O)c1cc(Br)c(-c2ccnc3[nH]ccc23)s1 [GSK1581427] — lower, 10%
- CC(C)N1C(=O)Cc2cc(Nc3ncc(C(F)(F)F)c(NCc4cccc(S(C)(=O)=O)c4)n3)ccc21 — lower, 0%
- NC(=O)c1cc(-c2ccccc2)cc2c(C3CCNCC3)c[nH]c12 [GSK301362] — lower, 0%
- Cc1ccc2c(-c3ccncc3)c(-c3ccc(F)cc3)nn2c1.Cl [GW461484] — lower, 0%
- COc1ccc(C[C@@H](CN)NC(=O)c2cc(Br)c(-c3ccnc4[nH]ccc34)s2)cc1.Cl.Cl [GSK1389063] — lower, 54%
- Cl.Cl.Nc1nc(-c2ccc3c(N)n[nH]c3c2)cc(N2CCCC(NC(=O)c3ccccc3)C2)n1 (centres unmarked) [GSK2286775] — lower, 2%
- CCN(CC)CCOc1ccc(Nc2ncc3cc(-c4c(Cl)cccc4Cl)c(=O)n(C)c3n2)cc1 [SB-601273] — higher, 83%
- CCN(CC)CCCCNc1ncc2cc(-c3c(Cl)cccc3Cl)c(NC(=O)NC(C)(C)C)nc2n1 — higher, 86%
- Cc1ccc(-n2nc(C(C)(C)C)cc2NC(=O)Nc2ccc(OCCN3CCOCC3)c3ccccc23)cc1 [GW839464] — lower, 0%
- C[C@@H]1CCN(C(=O)CC#N)C[C@@H]1N(C)c1ncnc2[nH]ccc12 — lower, 0%
- C[C@H]1Oc2cc(cnc2N)-c2c(nn(C)c2C#N)CN(C)C(=O)c2ccc(F)cc21 — lower, 0%
- Cc1occc1-c1nc(N)c(OC[C@@H](N)Cc2c[nH]c3ccccc23)cc1-c1cc2c(C)n[nH]c2cn1 [GSK1660450] — higher, 94.9%
- Cl.Cl.NC[C@H](Cc1ccc(C(F)(F)F)cc1)NC(=O)c1cc(Br)c(-c2ccnc3[nH]ccc23)s1 [GSK1487252] — lower, 17%

— publication PMC5540273 (PLoS ONE, 2017)
